Assay [1] can be described thus: inhibitors of TNFa-induced NFkB p65 translocation, primary screen, imaging, HUVEC, MLSMR starter and 10KST1 sets (AID 438).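 Further: compound added about 3h40 before a 20 min TNFalpha stimulation.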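 On inhibition: signal is the nuclear over cytoplasmic p65 intensity ratio per well.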 As to conditions: HUVEC TNFa-induced p65 nuclear translocation; cell count: measured here: nuclei count (cytotoxicity indicator), at 2.08 µM; inhibition: at 2 µM, stronger effect = higher value, 0% TNFa-plus-vehicle, 100% no-TNFa wells.
Assay [2] can be described thus: inhibitors of mutant huntingtin aggregation, primary screen, imaging, exon1htt(103Q)mCFP cells, high-content imaging (AID 483;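 active means visual image review flags a hit and inhibition of aggregation exceeds 20%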;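 further: compound exposure lasted 3 days before fixation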;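 on nuclei count: percent of the per-plate median nuclei count of sample wells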). As to conditions: exon1htt(103Q)mCFP cell line, aggregate imaging, at 2 µM; inhibition of aggregation: stronger effect = higher value; nuclei count: measured here: cell count, toxicity.
The nature of assay [3]: inhibitors of E-selectin induction by TNFa, primary screen, imaging, HUVEC, immunofluorescence, MLSMR starter and 10KST1 sets (AID 487;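 active means visually confirmed hit in the image check and inhibition above 20%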;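 on inhibition: signal is fraction of cell area covered by stained E-selectin grains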;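 on nuclei count: 100% = median nuclei count of all wells on the same plate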). As to conditions: HUVEC TNFalpha-induced E-selectin immunofluorescence imaging, at 2 µM; inhibition: stronger effect = higher value; nuclei count: measured here: cell number, toxicity.
For assay [4], the target named is Voltage-gated potassium channel subunit beta-2 (Rattus norvegicus) (UniProt P62483). The experiment in a line: KvBeta enzyme negative modulators, primary screen, biochemical, NADPH fluorescence (AID 622;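 active means fluorescence slope higher than the sample average by over 3 SD, cut at about -0.22 in these data, passing the limit was not always enough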;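 further: slope of raw intensity against log time taken from 70 to 1610 s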). As to conditions: recombinant KvBeta, 4-cyanobenzaldehyde reduction, at 10 µM, stronger effect = higher value.
Assay [5] shares this target. The experiment in a line: KvBeta positive modulators, primary screen, biochemical, NADPH fluorescence (AID 623;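 active means NADPH fluorescence slope more negative than the mean of all samples by about 3 SD, 99.7% confidence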;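 further: fluorescence intensity change per second fitted from 20 to 320 s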). As to conditions: Recombinant KvBeta, NADPH fluorescence decrease slope, 10 min; at 10 µM; stronger effect = lower value.
Assay [6] addresses Alpha-2C adrenergic receptor (Homo sapiens) (UniProt P18825). The experiment in a line: modulators of alpha2C/GIRK thallium flux, primary screen, cell-based, HEK293 alpha2C/GIRK1/2 (AID 624;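 active means fluorescence slope after compound addition differing from the mean of all screened samples at 99.7% confidence, in either direction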;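 further: slope of fluorescence ratio to pre-addition baseline per second over 15 to 24 s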). As to conditions: thallium flux BTC fluorescence, at 10 µM, actives lie on both sides.
The nature of assay [7]: inhibitors of Sendai virus-induced IRF3 signaling, primary screen, TLR/RLR signaling modifier project, cell-based, Sendai virus stimulus, luciferase, 10K MLSCN set (AID 602276;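 active means inhibition at or above 50% at 10 µM; inactive means inhibition below 50%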;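 further: firefly luciferase from ISG56 promoter only with Renilla not read in this screen; 0% = Sendai virus plus DMSO and 100% = medium plus DMSO without virus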). As to conditions: HEK293 RL24 IRF3 luciferase reporter, at 10 µM, stronger effect = higher value. In general terms: A reporter such as luciferase makes a cellular process visible.
Assay [8] is described as follows: inhibitors of poly I:C-induced TLR3 signaling, primary screen, cell-based, poly I:C stimulus, luciferase, 10K MLSCN set (AID 602277;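 active means inhibition of the reporter signal at or above 50%; inactive means inhibition below 50%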). As to conditions: HEK293-TLR3 RL24 IRF3 luciferase reporter, at 10 µM, stronger effect = higher value.

We go through 14 compounds from PubChem BioAssay.

The structures appear in SMILES notation. Calls of active or inactive are those of the source.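 How the source made its calls, unless noted: active means inhibition above 20% together with a positive visual image hit; inconclusive means visual image hit but inhibition not above 20%; inactive means no visual image hit.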

The inhibition is the change of the read-out against control, counted positive when it falls.

Chain of Alpha-2C adrenergic receptor (Homo sapiens) (P18825 whole entry, looked up): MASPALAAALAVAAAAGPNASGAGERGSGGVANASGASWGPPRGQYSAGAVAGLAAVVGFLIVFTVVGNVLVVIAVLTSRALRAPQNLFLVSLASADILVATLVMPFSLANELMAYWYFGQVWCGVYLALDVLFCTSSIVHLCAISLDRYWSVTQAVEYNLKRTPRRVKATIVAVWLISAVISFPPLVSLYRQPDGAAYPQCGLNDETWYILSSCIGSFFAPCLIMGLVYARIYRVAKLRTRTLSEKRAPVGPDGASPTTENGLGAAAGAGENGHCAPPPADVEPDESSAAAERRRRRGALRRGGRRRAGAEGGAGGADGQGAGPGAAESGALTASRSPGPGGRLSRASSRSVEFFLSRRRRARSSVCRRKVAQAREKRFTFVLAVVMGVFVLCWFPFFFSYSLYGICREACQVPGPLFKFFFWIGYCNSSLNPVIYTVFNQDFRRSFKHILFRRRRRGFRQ
Chain of Voltage-gated potassium channel subunit beta-2 (Rattus norvegicus) (P62483 whole entry, looked up): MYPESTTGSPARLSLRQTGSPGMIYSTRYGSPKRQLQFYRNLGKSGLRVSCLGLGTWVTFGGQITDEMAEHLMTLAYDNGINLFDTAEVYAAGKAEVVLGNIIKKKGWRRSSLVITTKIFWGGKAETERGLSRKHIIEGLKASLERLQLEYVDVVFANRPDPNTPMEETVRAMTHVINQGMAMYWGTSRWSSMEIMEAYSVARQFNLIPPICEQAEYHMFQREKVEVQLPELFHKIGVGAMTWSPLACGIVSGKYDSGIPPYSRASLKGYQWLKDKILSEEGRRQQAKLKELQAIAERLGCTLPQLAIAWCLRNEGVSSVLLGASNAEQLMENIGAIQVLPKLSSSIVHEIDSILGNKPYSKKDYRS

Regarding `O=C(O)c1c(Cl)c(Cl)c(Cl)c(Cl)c1C(=O)N1CCOCC1`, the cell count in assay [1] amounted to 530. The inhibition in assay [1] is -10.7% (inactive); in assay [3] it was 12.7% (inactive); in assay [7], 7.47% (inactive); in assay [8], 5.92% (inactive). Further, the inhibition of aggregation in assay [2] is -17.6% (inactive). In addition, the nuclei count in assay [2] and in assay [3] was 112% each time. Besides, the fluorescence slope in assay [4] was -0.618 (inactive). Also, in assay [5], the NADPH fluorescence slope is -3.3e-05 (inactive). In addition, the slope in assay [6] was 0.00588 (inactive).

Consider `CC1CCN(CCn2c(=S)[nH]c3ncccc3c2=O)CC1`, for which, in assay [1], the cell count is 508. In addition, the inhibition in assay [1] is 7.1% (inactive); in assay [3] it was -9.3% (inactive); in assay [7] it was 10.2% (inactive); in assay [8] it was 26.9% (inactive). The inhibition of aggregation in assay [2] is -13.9% (inactive). For the same compound, the nuclei count in assay [2] amounted to 115%; in assay [3], 105%. For the same compound, the fluorescence slope in assay [4] is -0.411 (inactive). Besides, the NADPH fluorescence slope in assay [5] was -3.5e-05 (inactive). Further, the slope in assay [6] was 0.00346 (inactive).

`Cn1c(=O)cc(NCCc2ccccc2)[nH]c1=O`: the cell count in assay [1] came to 304. In addition, the inhibition in assay [1] was 3.4% (inactive); in assay [3], -199% (inactive); in assay [7], 7.54% (inactive); in assay [8], 27.3% (inactive). Moreover, the inhibition of aggregation in assay [2] is -8% (inactive). For the same compound, the nuclei count in assay [2] was 116%; in assay [3], 156%. Further, the fluorescence slope in assay [4] was -0.43 (inactive). Moreover, the NADPH fluorescence slope in assay [5] was -0.0001 (inactive). In addition, the slope in assay [6] is 0.00647 (inactive).

With `N#Cc1cnc(SCC(=O)c2ccccc2)nc1N`, in assay [1], the cell count amounted to 682. Besides, the inhibition in assay [1] was -10.7% (inactive); in assay [3], -20.8% (inactive); in assay [7] it was 4.13% (inactive); in assay [8] it was -24.8% (inactive). Moreover, the inhibition of aggregation in assay [2] was 8.2% (inactive). For the same compound, the figures for the nuclei count in assay [2] and in assay [3] were 63.1% and 120%, respectively. Further, the fluorescence slope in assay [4] was -0.402 (inactive). For the same compound, the NADPH fluorescence slope in assay [5] was -2.9e-05 (inactive). The slope in assay [6] was 0.00488 (inactive).

Take `c1ccc(Oc2ccc(-n3cnnn3)cc2)cc1`: in assay [1], the cell count amounted to 254. The inhibition in assay [1] was 1.5% (inactive); in assay [3] it was -14% (inactive); in assay [7] it was -11.3% (inactive); in assay [8], 0.336% (inactive). Moreover, the inhibition of aggregation in assay [2] is -1.2% (inactive). Moreover, the nuclei count in assay [2] came to 66%; in assay [3] it was 106%. The fluorescence slope in assay [4] is -0.391 (inactive). In assay [5], the NADPH fluorescence slope was 9.8e-07 (inactive). Besides, in assay [6], the slope was 0.00429 (inactive).

Turning to `O=C(CN1CCCN(S(=O)(=O)c2ccc(Br)cc2)CC1)Nc1ccc2c(c1)OCO2`, the cell count in assay [1] was found to be 587. Also, the inhibition in assay [1] was -4.1% (inactive); in assay [3], -24.8% (inactive); in assay [7], 10.3% (inactive); in assay [8] it was 38.2% (inactive). Also, the inhibition of aggregation in assay [2] is -15.4% (inactive). Also, the nuclei count is 107% in assay [2] and 84.9% in assay [3]. For the same compound, in assay [4], the fluorescence slope is -0.491 (inactive). Also, in assay [5], the NADPH fluorescence slope was -3.2e-05 (inactive). Further, in assay [6], the slope is 0.00566 (inactive).

Take `c1ccc2c(c1)CNc1ccccc1C2`: the cell count in assay [1] amounted to 526. Moreover, the inhibition in assay [1] is -11.2% (inactive); in assay [3], -30% (inactive); in assay [7], 7.99% (inactive); in assay [8], 10.2% (inactive). For the same compound, the inhibition of aggregation in assay [2] was 30.2% (inactive). In addition, the nuclei count in assay [2] came to 83.2%; in assay [3], 86.7%. For the same compound, the fluorescence slope in assay [4] is -0.517 (inactive). The NADPH fluorescence slope in assay [5] is 2.1e-06 (inactive). Also, in assay [6], the slope was 0.00468 (inactive).

`COc1cccc2cc(C(=O)C3=C(O)C(=O)N(CCCN4CCOCC4)C3c3ccncc3)oc12` (centres undefined): the cell count in assay [1] stood at 463. For the same compound, the inhibition is 0.9% (inactive) in assay [1], -14.9% (inactive) in assay [3], -11.8% (inactive) in assay [7] and 10.6% (inactive) in assay [8]. Further, the inhibition of aggregation in assay [2] is -8.5% (inactive). The nuclei count in assay [2] came out at 103%; in assay [3], 120%. Further, the fluorescence slope in assay [4] was -0.478 (inactive). Besides, the NADPH fluorescence slope in assay [5] was -7.1e-05 (inactive). In assay [6], the slope was 0.00372 (inactive).

Consider `O=C(Nc1ccccc1-c1ccccc1)NC1CCN(CC(=O)N2CCOCC2)CC1`, for which the cell count in assay [1] is 537. The inhibition in assay [1] was -39.8% (inactive); in assay [3], -63.8% (inactive); in assay [7] it was 9.32% (inactive); in assay [8], 27.5% (inactive). For the same compound, the inhibition of aggregation in assay [2] was -5% (inactive). In addition, the nuclei count in assay [2] amounted to 113%; in assay [3] it was 109%. In addition, the fluorescence slope in assay [4] is -0.433 (inactive). In assay [5], the NADPH fluorescence slope was -7.3e-05 (inactive). In addition, the slope in assay [6] is 0.00795 (inactive).

Turning to `CCOC(=O)C1CCN(C(c2cc3cc(C)cc(C)c3[nH]c2=O)c2nnnn2C2CCCCC2)CC1` (centres undefined), the cell count in assay [1] came out at 444. Moreover, the inhibition was -8.2% (inactive) in assay [1], -75.4% (inactive) in assay [3], 13.6% (inactive) in assay [7] and 38.3% (inactive) in assay [8]. In assay [2], the inhibition of aggregation is -7.5% (inactive). Besides, the figures for the nuclei count in assay [2] and in assay [3] were 77.4% and 159%, respectively. Also, in assay [4], the fluorescence slope is -0.625 (inactive). Moreover, the NADPH fluorescence slope in assay [5] is -3.6e-06 (inactive). Besides, the slope in assay [6] is 0.00591 (inactive).

For `CCC(=O)OCCn1c(=O)c2cc3c(=O)n(CCOC(=O)CC)c(=O)c3cc2c1=O`, the cell count in assay [1] is 446. Moreover, the inhibition is 0% (inactive) in assay [1], -44.7% (inactive) in assay [3], -12.3% (inactive) in assay [7] and 6.39% (inactive) in assay [8]. Further, in assay [2], the inhibition of aggregation was -19% (inactive). For the same compound, the nuclei count in assay [2] was found to be 94.4%; in assay [3], 125%. The fluorescence slope in assay [4] is -0.483 (inactive). For the same compound, in assay [5], the NADPH fluorescence slope was 2.7e-05 (inactive). Further, in assay [6], the slope is 0.00378 (inactive).

On to `Cc1cc(C(F)(F)F)nn1Cc1ccc(C(=O)NCc2ccco2)o1`, for which the cell count in assay [1] was determined as 597. The inhibition was -2.1% (inactive) in assay [1], -36% (inactive) in assay [3], -1.39% (inactive) in assay [7] and -36.9% (inactive) in assay [8]. Also, the inhibition of aggregation in assay [2] is 2% (inactive). The nuclei count in assay [2] was determined as 106%; in assay [3], 108%. The fluorescence slope in assay [4] is -0.568 (inactive). The NADPH fluorescence slope in assay [5] is -2.7e-05 (inactive). For the same compound, the slope in assay [6] was 0.00427 (inactive).

On to `COc1ccccc1N1CCN(C(=O)C2CCCO2)CC1` (centres undefined), for which the cell count in assay [1] came out at 405. For the same compound, the inhibition is 2.5% (inactive) in assay [1], -14.4% (inactive) in assay [3], 11.6% (inactive) in assay [7] and 24.6% (inactive) in assay [8]. The inhibition of aggregation in assay [2] was -0.1% (inactive). The nuclei count turned out to be 124% in assay [2] and 102% in assay [3]. Besides, the fluorescence slope in assay [4] was -0.442 (inactive). For the same compound, the NADPH fluorescence slope in assay [5] is -8.7e-05 (inactive). Also, in assay [6], the slope is 0.0058 (inactive).

For the compound `O=C(Cn1nnc2ccccc2c1=O)NC1CCCc2ccccc21` (centres undefined), the cell count in assay [1] was determined as 485. For the same compound, the inhibition is -2.9% (inactive) in assay [1], 10.6% (inactive) in assay [3], 17% (inactive) in assay [7] and 25% (inactive) in assay [8]. Moreover, in assay [2], the inhibition of aggregation is -0.1% (inactive). The nuclei count stood at 108% in assay [2] and 92.5% in assay [3]. For the same compound, the fluorescence slope in assay [4] was -0.486 (inactive). The NADPH fluorescence slope in assay [5] was -1.6e-05 (inactive). Besides, in assay [6], the slope was 0.00524 (inactive).
